Data: PubChem BioAssay (EPA / NIEHS)
More than one record can exist for a structure, and the calls need not agree. Activity calls are given as the source filed them. The calls were made as follows: active = hit-call score of the fitted dose curve at least 0.9, where 1 is the maximum; inactive = score below 0.9.

Key:
[1] = read-out: Collagen III, COL3A1 (gene 1281); assay: BSK_hDFCGF_CollagenIII: BioMAP Diversity Plus: hDFCGF Assay for Collagen III Biomarker Activity (AID 2283056); conditions: primary human foreskin fibroblasts; actives raise or lower the signal
Procedure, shortened: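 Cells: human foreskin fibroblasts, primary. Dosing followed by 24 h incubation, then ELISA for collagen III. Both increases and decreases scored relative to DMSO.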

[2] = read-out: Epidermal growth factor receptor (EGFR), EGFR (gene 1956); assay: BSK_hDFCGF_EGFR: BioMAP Diversity Plus: hDFCGF Assay for Epidermal growth factor receptor (EGFR) Biomarker Activity (AID 2283057); conditions: primary human foreskin fibroblasts; actives raise or lower the signal
Procedure, shortened: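 EGFR levels by ELISA in human dermal fibroblast cultures, 24 h post-treatment, fitted bidirectionally versus DMSO. Parallel wells stained with sulforhodamine B to detect overt cytotoxicity.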

[3] = BSK_hDFCGF_Proliferation: Cell Proliferation Assessment in the BioMAP Diversity Plus: hDFCGF Assay (AID 2283059); conditions: primary human foreskin fibroblasts;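 also: curves fitted for both rise and fall of signal versus DMSO baseline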
Procedure, shortened: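 Total protein read at 560 nm after 0.1% SRB staining of TCA-fixed human skin fibroblasts, […]. Activity is fitted in both directions relative to DMSO as baseline.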

[4] = read-out: Macrophage colony-stimulating factor (MCSF), CSF1 (gene 1435); assay: BSK_hDFCGF_MCSF: BioMAP Diversity Plus: hDFCGF Assay for Macrophage colony-stimulating factor (MCSF) Biomarker Activity (AID 2283060); conditions: primary human foreskin fibroblasts; actives raise or lower the signal
Procedure, shortened: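 M-CSF levels, determined by ELISA, are taken at 24 h after dosing human skin fibroblasts. Responses in either direction are fitted with DMSO serving as the baseline.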

[5] = BSK_hDFCGF_SRB: Viability Assessment in the BioMAP Diversity Plus: hDFCGF Assay (AID 2283061); conditions: primary human foreskin fibroblasts;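 also: cells exposed to compound for 24 h before the read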
Procedure, shortened: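 Cells were dosed with test chemical, cultured 24 h, fixed with 10% TCA, then stained with 0.1% SRB and read at 560 nm. The fibroblasts were human foreskin primary cells, and DMSO served as baseline.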

[6] = read-out: TIMP metallopeptidase inhibitor 1 (TIMP1), TIMP1 (gene 7076); assay: BSK_hDFCGF_TIMP1: BioMAP Diversity Plus: hDFCGF Assay for TIMP metallopeptidase inhibitor 1 (TIMP1) Biomarker Activity (AID 2283062); conditions: primary human foreskin fibroblasts; actives raise or lower the signal
Procedure, shortened: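 Fibroblasts from human foreskin are treated with test chemical and harvested at 24 h. TIMP-1 is quantified by ELISA, and gain or loss of signal is scored against DMSO.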

[7] = read-out: Monokine induced gamma interferon (MIG), CXCL9 (gene 4283); assay: BSK_hDFCGF_MIG: BioMAP Diversity Plus: hDFCGF Assay for Monokine induced gamma interferon (MIG) Biomarker Activity (AID 2283063); conditions: primary human foreskin fibroblasts; actives raise or lower the signal
Procedure, shortened: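 MIG signal, determined by ELISA, reflects 24 h chemical exposure of human skin primary fibroblasts. DMSO serves as negative control and baseline.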

[8] = read-out: Matrix Metallopeptidase 1 (MMP1), MMP1 (gene 4312); assay: BSK_hDFCGF_MMP1: BioMAP Diversity Plus: hDFCGF Assay for Matrix Metallopeptidase 1 (MMP1) Biomarker Activity (AID 2283064); conditions: primary human foreskin fibroblasts; actives raise or lower the signal
Procedure, shortened: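 Human foreskin fibroblasts exposed to chemical for 24 h; MMP1 detected by ELISA, with DMSO as baseline for bidirectional fitting.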

[9] = read-out: Vascular cell adhesion molecule 1 (VCAM1), VCAM1 (gene 7412); assay: BSK_hDFCGF_VCAM1: BioMAP Diversity Plus: hDFCGF Assay for Vascular cell adhesion molecule 1 (VCAM1) Biomarker Activity (AID 2283065); conditions: primary human foreskin fibroblasts; actives raise or lower the signal;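 as to AC50: VCAM-1 protein level quantified by ELISA after 24 h chemical exposure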
Procedure, shortened: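 Cells are dosed, cultured for 24 h, then VCAM-1 is quantified by ELISA; signal increases and decreases are both fitted relative to DMSO.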

[10] = read-out: Plasminogen activator inhibitor-1 (PAI1), SERPINE1 (gene 5054); assay: BSK_hDFCGF_PAI1: BioMAP Diversity Plus: hDFCGF Assay for Plasminogen activator inhibitor-1 (PAI1) Biomarker Activity (AID 2283066); conditions: primary human foreskin fibroblasts; actives raise or lower the signal
Procedure, shortened: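 PAI-1 levels in human dermal foreskin fibroblasts were quantified by ELISA 24 h after dosing, with gain or loss analysed against DMSO. Overt cytotoxicity was checked by sulforhodamine B total-protein staining in parallel cultures.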

[11] = read-out: Intercellular Adhesion Molecule 1 (ICAM1), ICAM1 (gene 3383); assay: BSK_KF3CT_ICAM1: BioMAP Diversity Plus: KF3CT Assay for Intercellular Adhesion Molecule 1 (ICAM1) Biomarker Activity (AID 2283067); conditions: primary human keratinocytes with fibroblasts; actives raise or lower the signal
Procedure, shortened: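 Dose the keratinocyte/fibroblast co-culture, wait 24 h, measure ICAM-1 by ELISA, then fit increases or decreases against DMSO. Cytotoxicity is checked in parallel cultures by SRB total-protein staining.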

[12] = read-out: Interferon-gamma inducible Protein 10 (IP10), CXCL10 (gene 3627); assay: BSK_KF3CT_IP10: BioMAP Diversity Plus: KF3CT Assay for Interferon-gamma inducible Protein 10 (IP10) Biomarker Activity (AID 2283068); conditions: primary human keratinocytes with fibroblasts; actives raise or lower the signal
Procedure, shortened: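 Human keratinocyte plus foreskin fibroblast primary co-culture exposed to test chemical for 24 h; IP-10 measured by ELISA. Concentration-response fitted bidirectionally against DMSO control as baseline.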

[13] = BSK_KF3CT_SRB: Viability Assessment in the BioMAP Diversity Plus: KF3CT Assay (AID 2283069); conditions: primary human keratinocytes with fibroblasts;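 also: fitted for both signal gain and loss against DMSO baseline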
Procedure, shortened: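 Overt cytotoxicity is assessed as total protein by sulforhodamine B staining in parallel human skin co-cultures at 24 h after dosing. DMSO serves as negative control and baseline.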

[14] = read-out: Interleukin-1 alpha (IL1a), IL1A (gene 3552); assay: BSK_KF3CT_IL1a: BioMAP Diversity Plus: KF3CT Assay for Interleukin-1 alpha (IL1a) Biomarker Activity (AID 2283070); conditions: primary human keratinocytes with fibroblasts; actives raise or lower the signal
Procedure, shortened: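 Readout is IL-1a level by ELISA, compared bidirectionally with DMSO as baseline. Cells: human keratinocytes co-cultured with foreskin fibroblasts, harvested 24 h post-dose.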

[15] = read-out: TIMP metallopeptidase inhibitor 2 (TIMP2), TIMP2 (gene 7077); assay: BSK_KF3CT_TIMP2: BioMAP Diversity Plus: KF3CT Assay for TIMP metallopeptidase inhibitor 2 (TIMP2) Biomarker Activity (AID 2283071); conditions: primary human keratinocytes with fibroblasts; actives raise or lower the signal
Procedure, shortened: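 TIMP-2 measured by ELISA at 24 h in human keratinocyte/fibroblast primary co-cultures exposed to chemicals. Both increases and decreases were fitted against DMSO. Parallel cultures were stained with SRB for total protein as an overt-cytotoxicity check.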

[16] = read-out: Transforming growth factor beta 1 (TGFb1), TGFB1 (gene 7040); assay: BSK_KF3CT_TGFb1: BioMAP Diversity Plus: KF3CT Assay for Transforming growth factor beta 1 (TGFb1) Biomarker Activity (AID 2283072); conditions: primary human keratinocytes with fibroblasts; actives raise or lower the signal
Procedure, shortened: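 ELISA quantifies TGF-b1 at 24 h post-dose in a primary human skin co-culture of keratinocytes and fibroblasts, with gain or loss judged against DMSO. Parallel SRB total-protein staining flags overt cytotoxicity.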

[17] = read-out: Matrix Metallopeptidase 9 (MMP9), MMP9 (gene 4318); assay: BSK_KF3CT_MMP9: BioMAP Diversity Plus: KF3CT Assay for Matrix Metallopeptidase 9 (MMP9) Biomarker Activity (AID 2283074); conditions: primary human keratinocytes with fibroblasts; actives raise or lower the signal;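 as to AC50: MMP9 protein level quantified by ELISA in the co-culture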
Procedure, shortened: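 Values come from bidirectional fitting relative to DMSO of MMP-9 levels, which were measured by ELISA. Measurements were taken 24 h after chemical dosing of a keratinocyte and foreskin fibroblast co-culture.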

CD40, CD40 (gene 958) = assay: BSK_LPS_CD40: BioMAP Diversity Plus: LPS Assay for CD40 Biomarker Activity (AID 2283076); conditions: primary human HUVEC with PBMC; actives raise or lower the signal
Procedure, shortened: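 CD40 signal, measured by ELISA, is fitted in both directions relative to DMSO vehicle. The system is an LPS-driven human vascular primary co-culture of endothelial cells and PBMC, sampled 24 h after compound addition.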

[18] = read-out: E-selectin (Homo sapiens) (UniProt P16581); assay: BSK_LPS_Eselectin: BioMAP Diversity Plus: LPS Assay for Eselectin Biomarker Activity (AID 2283077); conditions: primary human HUVEC with PBMC; actives raise or lower the signal
Procedure, shortened: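 Signal of E-selectin, detected by ELISA, served as the endpoint; cells were umbilical vein endothelium with PBMC, read 24 h after treatment. DMSO defined baseline, and both increases and decreases were fitted.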

[19] = read-out: Interleukin-8 (IL8), CXCL8 (gene 3576); assay: BSK_LPS_IL8: BioMAP Diversity Plus: LPS Assay for Interleukin-8 (IL8) Biomarker Activity (AID 2283078); conditions: primary human HUVEC with PBMC; actives raise or lower the signal
Procedure, shortened: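 Endothelial cells and PBMC from human donors are co-cultured, treated with chemicals and LPS, then assayed for IL-8 by ELISA after 24 h. Parallel SRB staining (0.1% SRB after 10% TCA fixation, 560 nm) flags cytotoxicity.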

Measured: AC50

Sequence of E-selectin (Homo sapiens) (P16581 whole entry, looked up): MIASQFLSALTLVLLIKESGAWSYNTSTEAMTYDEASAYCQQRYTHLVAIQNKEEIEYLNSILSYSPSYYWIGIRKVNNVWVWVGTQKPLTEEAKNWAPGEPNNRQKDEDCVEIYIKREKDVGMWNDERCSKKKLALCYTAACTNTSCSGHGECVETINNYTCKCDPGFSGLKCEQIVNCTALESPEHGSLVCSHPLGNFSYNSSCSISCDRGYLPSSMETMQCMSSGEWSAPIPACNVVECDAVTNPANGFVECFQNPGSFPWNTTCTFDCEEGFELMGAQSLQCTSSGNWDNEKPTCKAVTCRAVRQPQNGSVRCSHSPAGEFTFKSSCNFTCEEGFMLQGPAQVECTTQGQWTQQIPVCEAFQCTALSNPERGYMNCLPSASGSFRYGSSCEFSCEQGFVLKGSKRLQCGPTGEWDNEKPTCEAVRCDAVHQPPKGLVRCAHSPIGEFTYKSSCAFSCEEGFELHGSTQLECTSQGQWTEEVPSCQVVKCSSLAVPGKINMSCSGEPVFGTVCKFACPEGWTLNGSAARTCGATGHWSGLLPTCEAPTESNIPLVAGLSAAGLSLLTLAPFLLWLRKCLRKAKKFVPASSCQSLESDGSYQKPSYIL

CC(C)(c1cc(Br)c(OCCO)c(Br)c1)c1cc(Br)c(OCCO)c(Br)c1
active: [1] 4.6 µM | [3] 4.47 µM | [4] 8.17 µM | [5] 16.2 µM | [6] 25.4 µM | [7] 13.1 µM | [9] 7.21 µM | [10] 16.2 µM | [11] 16.2 µM | [12] 9.81 µM | [13] 9.41 µM | [14] 12.1 µM | [15] 16.2 µM | [16] 6.03 µM | [17] 7.47 µM | CD40, CD40 (gene 958) 11.9 µM
inactive: [2] | [8] | [18] | [19]

COc1ccc2nc(N)sc2c1
inactive: all assays above

c1ccc2c(c1)ccc1cc3c(ccc4ccccc43)cc12
inactive: [1] | [2] | [3] | [4] | [5] | [6] | [7] | [8] | [9] | [10] | [11] | [12] | [13] | [14] | [15] | [16] | [17] | CD40, CD40 (gene 958) | [18] | [19]
active: [9] 0.0192 µM | [15] 3.59 µM | [19] 1.84 µM

C/C=C\C/C=C/CCCCCCCCOC(C)=O
inactive: [2] | [13]
active: [1] 20 µM | [3] 29.7 µM | [4] 29.9 µM | [5] 31.7 µM | [6] 30.4 µM | [7] 28.3 µM | [8] 32.9 µM | [9] 24.6 µM | [10] 28.9 µM | [11] 24.6 µM | [12] 39.4 µM | [14] 26.3 µM | [15] 20 µM | [16] 10.8 µM | [17] 29.5 µM | CD40, CD40 (gene 958) 20 µM | [18] 30.9 µM | [19] 34 µM
